Records with an inconclusive call do not appear. Active and inactive are the calls of the source. Unless noted, calls come from the whole dose curve; as a rule, active = well fitted curve in the direction sought with a large enough effect; inconclusive = small, poorly fitted or top-dose-only effect, or another doubt; inactive = no such curve, though single readings can be large; an effect the other way counts as inactive or inconclusive.

Assay [1] can be described thus: qHTS Assay for Lipid Storage Modulators (AID 1519; calls by dose curve; for activity change, negative = inhibition: % is set by controls: 0 for no effect and ±100 for the full control effect). To be noted: Drosophila S3 cells, BODIPY lipid droplet/cell ratio, laser cytometry, cells loaded with oleic acid. The method, boiled down:
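Cells seeded at 5,000 per well were treated with compounds over a concentration series and loaded with oleic acid (400 uM, as added). Lipid droplet fluorescence (488 nm excitation, 500-530 nm channel) was read by laser-scanning cytometry and normalized to 20 uM Triacsin C.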

Assay [2] is described as follows: Cytometric Cell-Based qHTS for Inhibitors of the mTORC1 Signaling Pathway in MEF (Tsc2-/-, p53-/-) Cells (AID 2660).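 Note: percent of cells above a phospho-rpS6 to PI ratio cutoff in each well; plate controls were DMSO for no effect and rapamycin for full effect.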 The settings on record: mTORC1 pathway cytometry; series mostly up to 38.3 µM. In short, it runs like this:
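Immunofluorescence qHTS of rpS6 Ser235/236 phosphorylation: MEFs (Tsc2-/-, p53-/-) treated 24 h, 37 C, in DMEM + 10% FBS. Alexa-488 signal normalized to PI count, referenced to rapamycin (7.5 nM) and DMSO; PI cell number recorded for viability.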

Assay [3] can be described thus: High Content Imaging Cell-Based qHTS for Inhibitors of the mTORC1 Signaling Pathway in MEF (Tsc2-/-, p53-/-) Cells (AID 2666). To be noted: at 38.3 µM (top of the series). In short, it runs like this: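 Phospho-rpS6 (Ser235/236) immunofluorescence, normalized and scored as % positive cells using rapamycin and DMSO controls, was read in empty-vector Tsc2-/-, p53-/- MEFs after 24 h compound exposure at 37 C; propidium iodide counted cells.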

Assay [4] is described as follows: High Content Imaging Cell-Based qHTS for Inhibitors of the mTORC1 Signaling Pathway in MEF Cells (AID 2667).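 Note: Tsc2-/- p53-/- MEFs stably re-expressing wild-type Tsc2 exposed 24 h; plate controls were DMSO wells for no effect and rapamycin control wells for full effect.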 The settings on record: series mostly up to 38.3 µM. The method, boiled down: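 WT MEFs (Tsc2-/-, p53-/- re-expressing Tsc2), in DMEM + 10% FBS, were treated with compound for 24 h at 37 C. Cells were then fixed and stained for phospho-rpS6 Ser235/236 with propidium iodide as cell count. Values are % positive cells, with thresholds set against rapamycin-treated cells.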

The nature of assay [5]: Cytometry Cell-Based qHTS for Inhibitors of the mTORC1 Signaling Pathway in MEF cells (AID 2668).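 Note: Tsc2-/- p53-/- mouse embryonic fibroblasts stably re-expressing wild-type Tsc2; percent cells positive for phospho-rpS6 Ser235/236 relative to propidium iodide stain; plate controls were DMSO wells for no effect and 7.5 nM rapamycin control wells for full effect.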 The settings on record: mTORC1 pathway readout; series mostly up to 38.3 µM. In short, it runs like this: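 Pathway inhibition in WT Tsc2-rescued Tsc2-/-, p53-/- MEFs is measured as the Alexa-488 phospho-rpS6 to propidium iodide intensity ratio after 24 hrs of compound at 37 degree Celsius. PI-stained cell number gives viability.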

Assay [6] has as its target Ubiquitin carboxyl-terminal hydrolase 2 (Homo sapiens) (UniProt O75604). The experiment in a line: qHTS Validation Assay for Inhibitors of Ubiquitin-specific Protease USP2a Using CHOP2 as the Reporter (AID 463106).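 Note: plate controls were DMSO for no effect and full inhibition by NEM for full effect.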 To be noted: USP2a cleavage of CHOP2 reporter, enzymatic; series mostly up to 38.3 µM. The method, boiled down:
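USP2 core (10 nM final) was preincubated with compound 30 min at RT in pH 8.0 Tris/CaCl2/beta-ME/CHAPS buffer. Ub-CHOP2 and reporter substrate (25 nM final each) were then added, with fluorescence (Ex 485/Em 531) read after 60 min. Data were normalized to NEM full inhibition and fitted to concentration-response curves.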

Assay [7] in a line: Validation of Assay for Modulators of Lamin A Splicing (AID 1459; active = well fitted curve in the direction sought with a large enough effect in the signal ratio; the % refers to the signal ratio;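 note: cells exposed to compound for two days before reading; 0% is about no effect; ratio rise marks activators and ratio drop marks inhibitors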). To be noted: Lamin A splicing dual RFP/GFP fluorescence reporter; series mostly up to 9.22 µM. The method, boiled down: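 Splicing correction is reported by an EGFP-containing lamin A minigene in stably transfected S3 HeLa cells, while DsRed2 controls for viability and nonspecific signal. Cells are exposed to compounds for 48 hrs before the GFP over RFP ratio is taken.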

Assay [8] addresses DNA repair nuclease/redox regulator APEX1 (Homo sapiens) (UniProt P27695). The experiment in a line: qHTS Validation Assay for Inhibitors of the Human Apurinic/apyrimidinic Endonuclease 1 (APE1) (AID 1705;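 note: TAMRA fluorescence gain over two minutes as APE1 cuts a quenched THF abasic duplex; % is set by controls: 0 for no effect and ±100 for the full control effect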). The settings on record: purified APE1 endonuclease activity, fluorescence, titration; series mostly up to 57.1 µM. The method, boiled down: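 Endonuclease activity of human APE1 is followed as dequenching when the enzyme incises a tetrahydrofuran abasic site in a short duplex labelled 5'-TAMRA/3'-BHQ-2 (50 nM final), after 15 min enzyme–compound preincubation at room temperature.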

Assay [9] is described as follows: Counterscreen for APE1 Inhibitors: Fluorescent Dye Displacement Validation Assay (AID 1707).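 Note: plate controls were ThO with dsDNA and no compound for no effect and ThO without dsDNA for full effect.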 The settings on record: fluorescent dye displacement from DNA; series mostly up to 57.1 µM. In short, it runs like this: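 Compounds are scored by their ability to displace Thiazole Orange (250 nM) from a 50 nM TAMRA-tagged duplex bearing a tetrahydrofuran abasic site. Buffer is 50 mM Tris-HCl pH7.5, 50mM NaCl, 2 mM MgCl2, 0.01% Tween-20.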

The target in assay [10] is Endonuclease 4 (Escherichia coli (strain K12)) (UniProt P0A6C1). The experiment in a line: Counterscreen for APE1 Inhibitors: qHTS Validation Assay for Inhibitors of Endonuclease IV (AID 1708). Note: % is set by controls: 0 for no effect and ±100 for the full control effect. The settings on record: E. coli endonuclease IV, DNA cleavage fluorescence; series mostly up to 57.1 µM. The method, boiled down:
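Cleavage of a quenched abasic-site DNA duplex (50 nM, 5'-TAMRA, 3'-BHQ-2) by 2 nM enzyme is followed as fluorescence increase. Compounds are preincubated with enzyme 15 min at room temperature before substrate addition.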

Assay [11] can be described thus: qHTS for differential inhibitors of proliferation of Plasmodium falciparum line 7G8 (AID 1815).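 Note: parasite growth measured after three days of incubation; plate controls were vehicle wells for no effect and reference inhibitor wells for full effect.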 To be noted: Plasmodium falciparum 7G8 proliferation inhibition; series mostly up to 28.7 µM.
Assay [12] in a line: qHTS for differential inhibitors of proliferation of Plasmodium falciparum line GB4 (AID 1816).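 Note: parasite growth measured after 72 h incubation; 0% = vehicle DMSO and -100% = reference inhibitor.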 To be noted: series mostly up to 28.7 µM.
Assay [13] can be described thus: qHTS for differential inhibitors of proliferation of Plasmodium falciparum line 3D7 (AID 1876).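 Note: parasite growth measured after three days of culture; 0% = vehicle wells and -100% = reference inhibitor wells.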 To be noted: P. falciparum 3D7 proliferation inhibition; series mostly up to 28.7 µM.
Assay [14] can be described thus: qHTS for differential inhibitors of proliferation of Plasmodium falciparum line D10 (AID 1877).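 Note: parasites grown with compound for 72 h before DNA staining; plate controls were vehicle wells for no effect and reference inhibitor wells for full effect.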 The settings on record: series mostly up to 28.7 µM.
Assay [15] is described as follows: qHTS for differential inhibitors of proliferation of Plasmodium falciparum line Dd2 (AID 1882).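 Note: compound exposure of 72 h on infected erythrocytes; plate controls were DMSO vehicle for no effect and 0.29 µM artemisinin for full effect; nearly all actives have a fitted effect of over 65% in size.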 To be noted: series mostly up to 28.7 µM. In short, it runs like this: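 SYBR Green I DNA fluorescence read-out, ex 485/em 535 nm. Signals were normalized to 0.29 uM artemisinin and DMSO wells, then corrected using vehicle-only plates flanking each stack. Parasite growth ran 72 h in erythrocytes before lysis.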

A short description of assay [16]: qHTS for differential inhibitors of proliferation of Plasmodium falciparum line W2 (AID 1883).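 Note: parasites grown with compound for 72 h before lysis and staining; 0% = vehicle wells and -100% = control inhibitor wells.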 The settings on record: series mostly up to 28.7 µM.
The nature of assay [17]: qHTS for differential inhibitors of proliferation of Plasmodium falciparum line HB3 (AID 1886).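 Note: parasites grown with compound for 72 h before SYBR Green readout; plate controls were vehicle for no effect and reference inhibitor for full effect.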 The settings on record: series mostly up to 28.7 µM.
Assay [18] concerns the target Ferritin light chain (Equus caballus) (UniProt P02791). The experiment in a line: qHTS Validation Assay for Identification of Novel General Anesthetics (AID 2323). Note: % is set by controls: 0 for no effect and ±100 for the full control effect. The settings on record: horse apoferritin, anesthetic-site fluorescent probe displacement; series mostly up to 76.9 µM. In short, it runs like this:
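Apoferritin from horse spleen (10 uM) was mixed with 1-aminoanthracene at 50% saturation in PBS, then compounds were added. After 10 min at room temperature, fluorescence was read (ex 380 nm, em 535 nm) and normalized to free-probe and complex controls.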

In assay [19] the target is ATP-dependent DNA helicase Q1 (Homo sapiens) (UniProt P46063). The experiment in a line: qHTS Validation Assay for Inhibitors of RecQ-Like Dna Helicase 1 (RECQ1) (AID 2353).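 Note: plate controls were DMSO vehicle for no effect and enzyme-free control for full effect.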 The settings on record: recombinant RECQ1 helicase DNA unwinding assay; series mostly up to 25.6 µM. The method, boiled down: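 50 nM RECQ1T1 preincubated 15 min with compound in Tris pH 8.0 buffer with MgCl2, DTT, Tween-20 and 2.5 ug/ml poly(dI-dC); started with 200 nM TAMRA/BHQ-2 forked duplex and 2 mM ATP. Unwinding read as fluorescence (525/598 nm), two reads 2 h apart.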

Assay [20] can be described thus: Validation screen for small molecules that induce DNA re-replication in MCF 10A normal breast cells (AID 463097). Note: 0% is about no effect; nearly all actives have a fitted effect of over 60% in size. To be noted: MCF 10A cells, DNA re-replication phenotype imaging; series mostly up to 46.1 µM. In short, it runs like this:
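DNA re-replication was detected as a rise in nuclei with elevated Hoechst fluorescence after a 48 hr compound exposure of MCF 10A cells at 37 C.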

The mark [21] stands for this setting: measured here: cell count channel max response.
Where [22] appears, read: measured here: lipid channel max response.

Chain of Ubiquitin carboxyl-terminal hydrolase 2 (Homo sapiens) (O75604 whole entry, looked up): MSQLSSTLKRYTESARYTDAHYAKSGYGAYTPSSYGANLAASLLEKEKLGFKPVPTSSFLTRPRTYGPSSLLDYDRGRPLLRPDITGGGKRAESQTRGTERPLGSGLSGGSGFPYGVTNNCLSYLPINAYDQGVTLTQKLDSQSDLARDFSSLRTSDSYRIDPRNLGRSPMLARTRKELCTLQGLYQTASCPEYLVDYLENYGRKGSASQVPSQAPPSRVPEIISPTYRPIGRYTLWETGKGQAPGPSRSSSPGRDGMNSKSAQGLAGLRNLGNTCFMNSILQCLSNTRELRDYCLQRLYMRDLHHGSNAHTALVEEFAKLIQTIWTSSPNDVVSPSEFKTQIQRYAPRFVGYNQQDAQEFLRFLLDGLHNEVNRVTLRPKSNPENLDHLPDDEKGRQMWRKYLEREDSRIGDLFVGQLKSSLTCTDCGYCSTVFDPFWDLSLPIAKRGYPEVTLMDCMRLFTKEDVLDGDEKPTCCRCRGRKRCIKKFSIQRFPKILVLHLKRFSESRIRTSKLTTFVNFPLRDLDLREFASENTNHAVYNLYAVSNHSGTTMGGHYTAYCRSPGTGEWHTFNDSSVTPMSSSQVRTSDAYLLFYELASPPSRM
Chain of Ferritin light chain (Equus caballus) (P02791 2-175 limits assumed): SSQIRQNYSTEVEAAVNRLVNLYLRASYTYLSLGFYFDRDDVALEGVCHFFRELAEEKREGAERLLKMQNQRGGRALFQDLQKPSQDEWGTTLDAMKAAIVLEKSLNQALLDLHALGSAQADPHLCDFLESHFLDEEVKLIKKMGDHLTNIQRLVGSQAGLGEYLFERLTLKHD
Chain of DNA repair nuclease/redox regulator APEX1 (Homo sapiens) (P27695 whole entry, looked up): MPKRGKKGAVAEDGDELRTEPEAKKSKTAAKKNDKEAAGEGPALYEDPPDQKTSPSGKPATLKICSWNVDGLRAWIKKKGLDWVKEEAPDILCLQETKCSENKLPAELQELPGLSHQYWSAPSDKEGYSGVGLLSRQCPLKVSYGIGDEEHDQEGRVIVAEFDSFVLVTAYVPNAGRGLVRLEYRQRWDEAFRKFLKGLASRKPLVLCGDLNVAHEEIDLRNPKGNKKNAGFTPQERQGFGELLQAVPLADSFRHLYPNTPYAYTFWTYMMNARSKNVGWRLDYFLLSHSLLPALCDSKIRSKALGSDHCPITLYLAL
Chain of ATP-dependent DNA helicase Q1 (Homo sapiens) (P46063 whole entry, looked up): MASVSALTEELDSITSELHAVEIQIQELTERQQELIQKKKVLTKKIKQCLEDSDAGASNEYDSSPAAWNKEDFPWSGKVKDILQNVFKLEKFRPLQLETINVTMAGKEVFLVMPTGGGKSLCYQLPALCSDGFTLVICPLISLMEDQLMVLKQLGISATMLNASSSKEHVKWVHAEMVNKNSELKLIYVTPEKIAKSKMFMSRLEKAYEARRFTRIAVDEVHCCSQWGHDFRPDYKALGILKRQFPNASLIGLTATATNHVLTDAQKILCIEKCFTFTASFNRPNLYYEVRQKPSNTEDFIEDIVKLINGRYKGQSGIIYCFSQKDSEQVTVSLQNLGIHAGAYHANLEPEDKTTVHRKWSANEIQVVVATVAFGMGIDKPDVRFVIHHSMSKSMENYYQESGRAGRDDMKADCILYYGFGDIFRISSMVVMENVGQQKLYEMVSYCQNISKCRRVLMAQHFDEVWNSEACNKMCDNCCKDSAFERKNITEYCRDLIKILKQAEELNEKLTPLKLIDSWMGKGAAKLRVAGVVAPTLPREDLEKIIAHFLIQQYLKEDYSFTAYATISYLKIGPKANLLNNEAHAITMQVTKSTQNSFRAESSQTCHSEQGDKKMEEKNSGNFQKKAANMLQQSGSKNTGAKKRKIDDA

As to `CC1(C)OC2CC3C4CC(F)C5=CC(=O)C=CC5(C)C4C(O)CC3(C)[C@]2(C(=O)CO)O1` (some centres not stated), in [1] (at 57.5 µM (top of the series)), the activity change, negative = inhibition was 6.59% (inactive). For the same compound, the max response in assay [1] (setting [21]) was determined as 10.6%; in assay [1] (setting [22]), 23.9%.
With `C=C1c2cccc(O)c2C(O)=C2C(=O)[C@@]3(O)C(O)=C(C(N)=O)C(=O)[C@@H](N(C)C)[C@@H]3[C@@H](O)[C@H]12`, in [1] (at 25.7 µM (top of the series)), the activity change, negative = inhibition is 1.55% (inactive). Also, the max response in [1] (setting [21]) was -8.47%; in assay [1] (setting [22]), -6.76%.
Regarding `C[C@H]1O[C@@H](n2cc(F)c(=O)[nH]c2=O)[C@H](O)[C@H]1O`, the compound was classed as inactive in assay [2], in assay [3], in assay [4], in assay [5] and in assay [6].
For `CS(=O)(=O)c1ccc(C2=C(c3ccccc3)C(=O)OC2)cc1`, in assay [1] (at 57.5 µM (top of the series)), the activity change, negative = inhibition is 14.5% (inactive). The max response in assay [1] (setting [21]) amounted to 15.3%; in assay [1] (setting [22]) it was 35.2%.
As for `CN(C)CCN(Cc1ccc(Cl)cc1)c1ccccn1`, the activity change, negative = inhibition in [1] (at 25.7 µM (top of the series)) was -3.62% (inactive). Besides, the max response in [1] (setting [21]) is -9.2%; in assay [1] (setting [22]), -15.8%.
In the case of `CC(NCCc1ccc(O)cc1)C(O)c1ccc(O)cc1` (configuration not stated), the activity change, negative = inhibition in assay [1] (at 57.5 µM (top of the series)) was 2.67% (inactive). The max response in [1] (setting [21]) stood at 13.6%; in [1] (setting [22]), 20%.
For the compound `CCNC(=O)[C@H]1O[C@@H](n2cnc3c(N)nc(NCCc4ccc(CCC(=O)O)cc4)nc32)[C@H](O)[C@H]1O`, the compound was called inactive in assay [7], in assay [8], in assay [9], in assay [10], in assay [11] and in assay [12]. Moreover, the result in [13], in assay [14], in assay [15], in assay [16], in [17] and in [18] was inactive. Besides, the outcome in assay [19] and in assay [20] was inactive. Further, the activity change, negative = inhibition in assay [1] (at 57.5 µM (top of the series)) is -1.93% (inactive). In addition, the values for the max response in assay [1] (setting [21]) and in [1] (setting [22]) were -4.53% and -7.25%, respectively.

The values are drawn from PubChem BioAssay (NCATS).
